The values below come from publication PMC8384837, “Expanding the binding specificity for RNA recognition by a PUF domain”.

Experiment in all cases: yeast three-hybrid, YBZ-1, SC-Leu-His + 0.5 mM 3-AT, 4 days
Common to all, as to conditions: tags: N-Gal4 AD-HA kept; label: inside an RPR1-promoter hybrid RNA with tandem MS2 sites; ssRNA

In one test the target is PUM1 PUF domain R3-RAT (Homo sapiens, UniProt Q14671 828-1176, C935R;R936A;Q939T). The procedure, abridged: (§1)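 A centromeric plasmid in strain YBZ-1 co-expressed Pumilio-1 PUF domain libraries, randomized at the three base-contacting residues of each repeat, with matching RNA elements; the strain carries a LexA–MS2 coat fusion and a HIS3 reporter. After four days on SC-Leu (input) or SC-Leu-His + 0.5 mM 3-AT (selection), the repeat regions were PCR-amplified and Illumina-sequenced. The interaction score is the log change in variant frequency from input to selection, using log2 and a pseudocount of 1 where absent.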

Another test deals with PUM1 PUF domain R3-MRY (Homo sapiens, UniProt Q14671 828-1176, C935M;Q939Y). The procedure, abridged: as §1
The target of another test is PUM1 PUF domain R3-RRA (Homo sapiens, UniProt Q14671 828-1176, C935R;Q939A). The procedure, abridged:
as §1

The next test has as its target PUM1 PUF domain R5-NSV (Homo sapiens, UniProt Q14671 828-1176, C1007N;R1008S;Q1011V). The procedure, abridged:
as §1

A further test concerns the target PUM1 PUF domain R5-KLE (Homo sapiens, UniProt Q14671 828-1176, C1007K;R1008L;Q1011E). The procedure, abridged: as §1
A further test deals with PUM1 PUF domain R8-SHR (Homo sapiens, UniProt Q14671 828-1176, N1122S;Y1123H;Q1126R). The procedure, abridged:
as §1

Another test addresses PUM1 PUF domain R8-RWW (Homo sapiens, UniProt Q14671 828-1176, N1122R;Y1123W;Q1126W). The procedure, abridged: as §1
For the next test, the target named is PUM1 PUF domain R8-QFC (Homo sapiens, UniProt Q14671 828-1176, N1122Q;Y1123F;Q1126C). The procedure, abridged: as §1
The target of another test is PUM1 PUF domain R3-QCD (Homo sapiens, UniProt Q14671 828-1176, C935Q;R936C;Q939D). A digest of the protocol:
as §1

A further test addresses PUM1 PUF domain R3-APD (Homo sapiens, UniProt Q14671 828-1176, C935A;R936P;Q939D). A digest of the protocol: as §1
In the next test the target is PUM1 PUF domain R3-IWD (Homo sapiens, UniProt Q14671 828-1176, C935I;R936W;Q939D). A digest of the protocol: as §1
PUM1 PUF domain R3-IWD, sequence (Q14671 828-1176 C935I/R936W/Q939D): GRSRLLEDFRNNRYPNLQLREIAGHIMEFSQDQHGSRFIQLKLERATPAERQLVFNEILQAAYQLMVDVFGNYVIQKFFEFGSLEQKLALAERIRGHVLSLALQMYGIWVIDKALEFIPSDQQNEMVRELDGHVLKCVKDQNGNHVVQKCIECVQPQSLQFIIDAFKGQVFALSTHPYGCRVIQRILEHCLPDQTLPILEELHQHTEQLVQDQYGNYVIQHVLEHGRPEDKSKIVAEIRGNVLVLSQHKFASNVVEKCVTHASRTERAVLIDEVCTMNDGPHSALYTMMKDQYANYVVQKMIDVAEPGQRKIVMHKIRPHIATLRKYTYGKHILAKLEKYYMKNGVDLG

PUM1 PUF domain R3-MRY, sequence (Q14671 828-1176 C935M/Q939Y): as the sequence (Q14671 828-1176 C935I/R936W/Q939D) above, with I108M, W109R, D112Y counted along it
PUM1 PUF domain R3-RRA, sequence (Q14671 828-1176 C935R/Q939A): as the sequence (Q14671 828-1176 C935I/R936W/Q939D) above, with I108R, W109R, D112A counted along it
PUM1 PUF domain R3-QCD, sequence (Q14671 828-1176 C935Q/R936C/Q939D): as the sequence (Q14671 828-1176 C935I/R936W/Q939D) above, with I108Q, W109C counted along it
PUM1 PUF domain R3-APD, sequence (Q14671 828-1176 C935A/R936P/Q939D): as the sequence (Q14671 828-1176 C935I/R936W/Q939D) above, with I108A, W109P counted along it
PUM1 PUF domain R8-QFC, sequence (Q14671 828-1176 N1122Q/Y1123F/Q1126C): as the sequence (Q14671 828-1176 C935I/R936W/Q939D) above, with I108C, W109R, D112Q, N295Q, Y296F, Q299C counted along it
PUM1 PUF domain R8-RWW, sequence (Q14671 828-1176 N1122R/Y1123W/Q1126W): as the sequence (Q14671 828-1176 C935I/R936W/Q939D) above, with I108C, W109R, D112Q, N295R, Y296W, Q299W counted along it

In the case of “GGCUAGAACUAGUGGAUCCCCCGGCGCCCGGCGGCUCGAGCCCGGGUAAGUGUAAUUAGUCUGCAUGCCGCCGGGCGCCAUGCCUGCAGGUCGACUCUAGAAAACAUG”, the binding signal with PUM1 PUF domain R3-RAT is 3.26 log2 enrichment (interaction score); with PUM1 PUF domain R3-MRY, 1.32 log2 enrichment (interaction score); with PUM1 PUF domain R3-RRA, 3.19 log2 enrichment (interaction score).
In the case of “GGCUAGAACUAGUGGAUCCCCCGGCGCCCGGCGGCUCGAGCCCGGGUAAGUGUUAAUAGUCUGCAUGCCGCCGGGCGCCAUGCCUGCAGGUCGACUCUAGAAAACAUG”, the binding signal was 2.21 log2 enrichment (interaction score) with PUM1 PUF domain R5-NSV and 2.51 log2 enrichment (interaction score) with PUM1 PUF domain R5-KLE.
For the sequence “GGCUAGAACUAGUGGAUCCCCCGGCGCCCGGCGGCUCGAGCCCGGGUAAGCGUAAAUAGUCUGCAUGCCGCCGGGCGCCAUGCCUGCAGGUCGACUCUAGAAAACAUG”, the binding signal is 3.61 log2 enrichment (interaction score) in the test with PUM1 PUF domain R8-SHR, 5.89 log2 enrichment (interaction score) with PUM1 PUF domain R8-RWW and 3.87 log2 enrichment (interaction score) with PUM1 PUF domain R8-QFC.
For the sequence “GGCUAGAACUAGUGGAUCCCCCGGCGCCCGGCGGCUCGAGCCCGGGUAAGUGUAAGUAGUCUGCAUGCCGCCGGGCGCCAUGCCUGCAGGUCGACUCUAGAAAACAUG”, the binding signal in the test with PUM1 PUF domain R3-MRY was 4.3 log2 enrichment (interaction score); with PUM1 PUF domain R3-QCD it was 3.09 log2 enrichment (interaction score); with PUM1 PUF domain R3-APD, 6.54 log2 enrichment (interaction score); in the test with PUM1 PUF domain R3-IWD, 4.83 log2 enrichment (interaction score).
